Assay [1] can be described thus: E. coli DRC41 culture turbidity changes, primary screen, E. coli filamentation inducer project, strain DRC41, OD650, 48 h (AID 1152).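 Further: E. coli MC1000 strain DRC41 lacking acrAB efflux pump and sulA.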 Conditions: E. coli DRC41 (acrAB sulA), higher = more signal, called active from +8 up or from −8 down.
Assay [2] in a line: small-molecule binders of probe aLefty1, primary screen, biochemical, small-molecule microarray, 635/667 nm fluorescence (AID 1153).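 Further: score merges spot fluorescence with signal-to-noise ratio from the scanned slide images.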 Conditions: higher = more signal.
Assay [3] can be described thus: PSAC antagonists in infected red cells, primary screen, cell-based, P. falciparum Indochina, OD700, 1 h (AID 1154). Conditions: P. falciparum Indochina infected RBC osmotic lysis, higher = more signal, called active from +8 up or from −8 down.
Assay [4] in a line: PSAC antagonists in infected red cells, primary screen, cell-based, P. falciparum Indochina, OD700, 2 h (AID 1155).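 Further: lysis reports solute entry through the parasite surface anion channel PSAC; channel blockers reduce lysis of infected cells.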 To be noted: P. falciparum Indochina infected erythrocytes, osmotic lysis OD700; higher = more signal, called active from +8 up or from −8 down.
A short description of assay [5]: osmotic lysis modulators in infected erythrocytes, primary screen, PSAC antagonist project, cell-based, P. falciparum Indochina, OD700, 3 h (AID 1156). To be noted: higher = more signal, called active from +8 up or from −8 down.
Assay [6] can be described thus: PSAC antagonists in infected red cells, primary screen, cell-based, P. falciparum Indochina, OD700, 18 h (AID 1157). To be noted: P. falciparum Indochina infected erythrocytes, osmotic lysis OD700, 18 h; higher = more signal, called active from +8 up or from −8 down.
Assay [7] can be described thus: modulators of S6 phosphorylation in cells, primary screen, cell-based, A549, cytoblot, luminescence, serum-stimulated (AID 1158).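 Further: serum-stimulated A549 lung adenocarcinoma cells; signal is phosphorylated S6 detected by cytoblot immunostaining with HRP secondary.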 To be noted: A549 phospho-S6 cytoblot, 5 h, higher = more signal.
Assay [8] has as its target NADPH oxidase 2 (Homo sapiens) (UniProt P04839). Description: NOX2-dependent H2O2 signal modulators, primary screen, NOX inhibitor project, cell-based, HEK293-NOX2, PMA-stimulated, Amplex Red fluorescence (AID 1159). Further: test concentration not given here. To be noted: 45 min, higher = more signal, called active from +8 up or from −8 down.
Assay [9] concerns the target NADPH oxidase 4 (Homo sapiens) (UniProt Q9NPH5). Description: NOX4-dependent H2O2 signal modulators, primary screen, NOX inhibitor project, cell-based, HEK293-NOX4, tetracycline-induced, Amplex Red fluorescence (AID 1160). To be noted: 45 min, higher = more signal, called active from +8 up or from −8 down.
The target in assay [10] is NADPH oxidase 5 (Homo sapiens) (UniProt Q96PH1). Briefly: NOX5-dependent H2O2 signal modulators, primary screen, NOX inhibitor project, cell-based, HEK293-NOX5, Amplex Red fluorescence (AID 1161). Conditions: HEK293-NOX5, ionomycin, 45 min, higher = more signal.
Sequence of NADPH oxidase 5 (Homo sapiens) (Q96PH1 whole entry, looked up): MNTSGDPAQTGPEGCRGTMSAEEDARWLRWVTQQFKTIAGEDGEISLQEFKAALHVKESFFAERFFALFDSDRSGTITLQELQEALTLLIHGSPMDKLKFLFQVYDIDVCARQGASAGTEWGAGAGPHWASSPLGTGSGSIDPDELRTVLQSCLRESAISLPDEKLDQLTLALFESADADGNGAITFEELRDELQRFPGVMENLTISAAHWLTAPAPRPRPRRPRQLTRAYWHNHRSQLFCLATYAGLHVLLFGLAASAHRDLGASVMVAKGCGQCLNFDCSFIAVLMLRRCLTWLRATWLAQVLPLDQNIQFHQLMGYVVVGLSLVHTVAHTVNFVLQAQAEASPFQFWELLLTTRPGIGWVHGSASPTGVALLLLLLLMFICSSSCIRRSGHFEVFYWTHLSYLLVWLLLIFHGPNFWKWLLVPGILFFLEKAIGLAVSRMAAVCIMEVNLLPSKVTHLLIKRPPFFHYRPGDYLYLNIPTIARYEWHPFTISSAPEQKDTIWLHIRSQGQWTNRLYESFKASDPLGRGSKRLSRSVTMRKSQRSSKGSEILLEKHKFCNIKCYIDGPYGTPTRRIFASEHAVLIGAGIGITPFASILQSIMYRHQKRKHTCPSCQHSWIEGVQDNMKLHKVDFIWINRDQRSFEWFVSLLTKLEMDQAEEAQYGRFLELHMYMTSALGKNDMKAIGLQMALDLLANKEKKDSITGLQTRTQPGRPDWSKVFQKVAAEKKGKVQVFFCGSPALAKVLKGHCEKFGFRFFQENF

Among the data in PubChem BioAssay are z-score and composite z-score values, retold here.

Structures are written as SMILES. Several values for one entry are separate records, joined by “and”; a condition that tells them apart may be missing. Identical values can stand only once. Activity calls are given as the source filed them.

Sequence of NADPH oxidase 2 (Homo sapiens) (P04839 whole entry, looked up): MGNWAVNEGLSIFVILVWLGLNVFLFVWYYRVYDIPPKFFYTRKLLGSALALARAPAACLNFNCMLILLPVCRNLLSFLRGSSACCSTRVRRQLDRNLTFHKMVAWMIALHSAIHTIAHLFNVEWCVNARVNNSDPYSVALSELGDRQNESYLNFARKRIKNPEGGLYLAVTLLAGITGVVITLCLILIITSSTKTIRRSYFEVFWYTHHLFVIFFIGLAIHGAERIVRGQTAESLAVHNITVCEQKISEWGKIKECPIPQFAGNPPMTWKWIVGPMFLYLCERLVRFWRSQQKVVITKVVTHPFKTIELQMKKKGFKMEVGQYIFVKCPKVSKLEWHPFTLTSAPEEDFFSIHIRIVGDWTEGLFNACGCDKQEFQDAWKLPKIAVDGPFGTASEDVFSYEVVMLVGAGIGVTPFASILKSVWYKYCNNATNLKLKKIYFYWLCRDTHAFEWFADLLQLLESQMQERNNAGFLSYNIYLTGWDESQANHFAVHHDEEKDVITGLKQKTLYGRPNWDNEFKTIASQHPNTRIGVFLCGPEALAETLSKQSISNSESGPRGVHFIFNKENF
Sequence of NADPH oxidase 4 (Homo sapiens) (Q9NPH5 whole entry, looked up): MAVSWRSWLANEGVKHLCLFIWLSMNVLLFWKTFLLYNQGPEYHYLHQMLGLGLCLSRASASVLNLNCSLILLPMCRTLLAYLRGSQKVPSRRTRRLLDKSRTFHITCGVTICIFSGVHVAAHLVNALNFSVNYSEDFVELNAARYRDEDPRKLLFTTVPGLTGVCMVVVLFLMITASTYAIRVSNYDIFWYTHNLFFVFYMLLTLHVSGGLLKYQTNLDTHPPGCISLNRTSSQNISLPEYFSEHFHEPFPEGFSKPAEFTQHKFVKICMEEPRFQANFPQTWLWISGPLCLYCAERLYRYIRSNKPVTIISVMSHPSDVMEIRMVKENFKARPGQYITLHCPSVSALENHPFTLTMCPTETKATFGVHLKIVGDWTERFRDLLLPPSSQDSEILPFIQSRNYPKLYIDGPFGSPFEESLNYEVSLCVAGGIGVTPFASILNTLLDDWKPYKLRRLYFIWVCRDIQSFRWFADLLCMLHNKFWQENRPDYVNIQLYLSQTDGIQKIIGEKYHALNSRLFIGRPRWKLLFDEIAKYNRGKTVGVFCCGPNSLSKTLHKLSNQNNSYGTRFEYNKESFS

Take `C#CCCCON=C1C[C@@H](O)[C@@H](O)[C@@H]2[C@@H]3C(=O)N(C4CCCCC4)C(=O)[C@@H]3CC[C@H]12`: the z-score is 0.747 (inactive) in assay [1]; 0.869 (inactive) in [3]; -0.68 (inactive) in [4]; 0.403 (inactive) in assay [5]; -0.113 (inactive) in assay [6]; -0.126 in assay [7]. The z-score was -1.26 (inactive) in assay [8], -0.426 (inactive) in assay [9] and -2.7 in assay [10]. In addition, in assay [2], the composite z-score is -0.147.
For the compound `CC(C)=NOCc1ccc(-c2cn([C@@H]3COC[C@H]3O)nn2)cc1`, the z-score was 0.164 (inactive) in [1]; 11.2 (active) in assay [3]; 0.536 (inactive) in assay [4]; -0.725 (inactive) in [5]; 0.296 (inactive) in assay [6]; -0.119 in assay [7]. The figures for the z-score in assay [8], in assay [9] and in assay [10] were 0.606 (inactive), 0.0519 (inactive) and -0.388, respectively. Further, the composite z-score in [2] is -0.245.
Take `C[N+](C)(C)CCCCCCNC(=O)[C@H]1C[C@H]2C(=O)N[C@@H](CCCC[N+](C)(C)C)C(=O)N2[C@H]1c1cccc(OCCO)c1`: the z-score in [1] was 1.06 (inactive) and -0.391 (inactive); in [3], 3.2 (inactive) and 3.03 (inactive); in [4], 1.03 (inactive) and 1.07 (inactive); in assay [5], 0.0478 (inactive) and -2.4 (inactive); in assay [6], 0.448 (inactive) and 0.301 (inactive); in [7], -0.0981 and -0.617. Further, the z-score is -0.142 (inactive) and -0.0849 (inactive) in [8]; 0.566 (inactive) and 0.746 (inactive) in [9]; 0.749 and 0.86 in [10]. Besides, the composite z-score in assay [2] is 0.212 and 1.06.
As for `CC(C)[Si]1(C(C)C)OCc2cc(C3CC3)nc(CCc3ccccc3)c21`, the z-score in [1] was -0.102 (inactive) and -0.904 (inactive); in assay [3], 0.922 (inactive) and 0.437 (inactive); in assay [4], 0.742 (inactive) and 0.438 (inactive); in assay [5], -0.416 (inactive) and -0.978 (inactive); in assay [6], 0.309 (inactive) and -0.401 (inactive); in assay [7], -0.295 and -0.326. Moreover, the z-score in [8] was 2.57 (inactive) and -0.368 (inactive); in assay [9] it was 1.14 (inactive) and 1.35 (inactive); in assay [10], -0.319 and -2.87. Moreover, in assay [2], the composite z-score was 0.111 and -0.235.
On to `C#CCN1C(/C=C/c2ccccc2)C(=O)OC[C@H]1c1ccccc1` (stereo not given in full), for which the z-score in assay [1] is 1.75 (inactive) and 0.239 (inactive); in [3], 4.02 (inactive) and 1.57 (inactive); in assay [4], 0.277 (inactive) and 0.538 (inactive); in assay [5] it was 0.244 (inactive) and 0.713 (inactive); in [6], -0.947 (inactive) and 0.377 (inactive); in assay [7], 4.14 and -0.153. Besides, the z-score in assay [8] is 0.353 (inactive) and 1.86 (inactive); in assay [9], 0.0869 (inactive) and 0.344 (inactive); in assay [10], 0.189 and 0.518. Further, the composite z-score in assay [2] was -0.021 and -0.0536.
As to `C=CCN(CCCCC)C(=O)C1N(CCOCCO)C(=O)C2C(C(=O)O)C3C=CC21O3` (stereo not given), the z-score in [1] is -0.657 (inactive) and -0.678 (inactive); in [3] it was -0.326 (inactive) and 0.243 (inactive); in assay [4], -0.438 (inactive) and -0.392 (inactive); in assay [5], -0.661 (inactive) and -0.448 (inactive); in [6] it was 0.0613 (inactive) and -0.159 (inactive); in [7] it was -0.192 and 0.359. Also, the z-score in [8] is 0.347 (inactive) and 0.481 (inactive); in assay [9], -1.7 (inactive) and -1.87 (inactive); in [10] it was 0.569 and 0.0493. For the same compound, the composite z-score in assay [2] is -0.0518 and -0.0061.
Take `CC(C)=CCCC(C)=CCON=C1C[C@@H](O)[C@@H](O)[C@@H]2[C@@H]3C(=O)N([C@@H](C)c4ccccc4)C(=O)[C@@H]3CC[C@H]12`: the z-score in assay [1] was -0.125 (inactive); in assay [3] it was 11.1 (active); in [4], 0.362 (inactive); in assay [5] it was 1.3 (inactive); in assay [6] it was -0.944 (inactive); in assay [7], 1.27. In addition, the z-score in [8] was -1.06 (inactive); in [9] it was -0.306 (inactive); in [10], -4.23. Further, the composite z-score in [2] is -0.0603.
Take `C[N+](C)(C)CCCCCCNC(=O)[C@@H]1C[C@@H]2C(=O)N[C@@H](CCCC[N+](C)(C)C)C(=O)N2[C@@H]1c1ccc(O)cc1`: the z-score in assay [1] was 0.877 (inactive) and 0.123 (inactive); in assay [3], 0.973 (inactive) and 1.9 (inactive); in assay [4], 0.106 (inactive) and 0.554 (inactive); in assay [5], -0.0454 (inactive) and 0.0605 (inactive); in assay [6], -0.115 (inactive) and 0.375 (inactive); in assay [7], -0.336 and -0.254. Further, the z-score in assay [8] was -0.441 (inactive) and -0.988 (inactive); in [9], 0.105 (inactive) and -0.431 (inactive); in assay [10] it was 0.58 and -0.839. In addition, in assay [2], the composite z-score was -0.0011 and -0.149.
In the case of `C=CCN(CCCCC)C(=O)C1N(c2ccc(CCO)cc2)C(=O)C2C(C(=O)O)C3C=CC21O3` (stereo not given), the z-score in assay [1] was -0.202 (inactive) and 0.216 (inactive); in assay [3], 1.47 (inactive) and 1.68 (inactive); in [4], 0.351 (inactive) and 0.438 (inactive); in assay [5], -0.148 (inactive) and -0.54 (inactive); in assay [6], 0.0385 (inactive) and 0.356 (inactive); in [7], 1.15 and 0.435. For the same compound, the z-score in assay [8] is 1.21 (inactive) and 0.745 (inactive); in [9], 0.564 (inactive) and 0.124 (inactive); in assay [10], 0.698 and 0.836. For the same compound, the composite z-score in assay [2] was -0.0099 and 0.0736.
